PRMT1 FP inh: inhibitors of human PRMT1. Q99873. recombinant PRMT1, activity-based probe fluorescence polarization. inhibition, % at 2.79 µM. 370,000 compounds, 1.3% hits;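 active = inhibition above about 21% made by adding two undisclosed values, limit read from the data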
Target sequence (Q99873 whole entry, looked up): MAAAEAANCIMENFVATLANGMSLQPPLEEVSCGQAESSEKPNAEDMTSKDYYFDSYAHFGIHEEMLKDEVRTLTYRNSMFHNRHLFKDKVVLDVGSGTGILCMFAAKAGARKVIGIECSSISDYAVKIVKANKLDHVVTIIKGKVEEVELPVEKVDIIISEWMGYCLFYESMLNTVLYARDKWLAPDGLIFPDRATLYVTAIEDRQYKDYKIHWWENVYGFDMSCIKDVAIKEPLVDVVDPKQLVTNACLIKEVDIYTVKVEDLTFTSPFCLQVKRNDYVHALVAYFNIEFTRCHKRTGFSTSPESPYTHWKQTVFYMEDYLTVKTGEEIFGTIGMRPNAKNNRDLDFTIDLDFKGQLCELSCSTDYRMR
PfGluPho inh: PfG6PD (Plasmodium falciparum) enzyme inhibition | PfGluPho enzyme, NADPH resazurin-diaphorase fluorescence | inhibition, % at 20 µM | 350,000 compounds, 0.78% hits | AID 504690;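 active = inhibition reaching at least a set limit at 20 µM in the primary screen, cut at about 59% in these data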
MBD2 DNA inh: MBD2-methylated oligo binding inhibition. Q9UBB5. TR-FRET, MBD2 binding to methylated oligonucleotide. inhibition, % at 4.4 µM. 370,000 compounds, 0.31% hits; in the data active = inhibition above about 13%
Target sequence (Q9UBB5 whole entry, looked up): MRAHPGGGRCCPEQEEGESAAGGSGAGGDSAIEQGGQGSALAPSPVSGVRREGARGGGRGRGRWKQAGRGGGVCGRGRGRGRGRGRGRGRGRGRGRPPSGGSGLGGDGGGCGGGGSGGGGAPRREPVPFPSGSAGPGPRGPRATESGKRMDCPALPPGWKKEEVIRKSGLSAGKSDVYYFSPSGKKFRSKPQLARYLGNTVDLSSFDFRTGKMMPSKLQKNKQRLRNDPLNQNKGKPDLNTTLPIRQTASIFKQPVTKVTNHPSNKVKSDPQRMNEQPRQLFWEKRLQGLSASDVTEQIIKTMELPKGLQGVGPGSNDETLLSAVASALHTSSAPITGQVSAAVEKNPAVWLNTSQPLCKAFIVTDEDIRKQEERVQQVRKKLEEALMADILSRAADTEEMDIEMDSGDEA
UHRF1 MBD2 ctr: human UHRF1 methylated DNA binding inhibitors. Q96T88. UHRF1 binding to methylated oligo, TR-FRET. inhibition, % at 4.4 µM. 370,000 compounds, 0.75% hits; in the data active = inhibition above about 21%;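 also: UHRF1 SRA domain binding a hemimethylated CpG hairpin DNA probe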
M18AAP inhibitor: blocks P. falciparum M18 aspartyl aminopeptidase | recombinant PfM18AAP, H-Glu-NHMec fluorogenic cleavage | inhibition, % at 7.35 µM | 290,000 compounds, 1.2% hits;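 active = inhibition above the campaign mean inhibition over all tested compounds plus 3 SD, cut at about 28% in these data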
PfG6PD confirm: confirmation of Plasmodium falciparum G6PD inhibitors; shares compounds with PfGluPho inh; recombinant PfGluPho, NADPH-diaphorase-resazurin fluorescence; inhibition, % at 20 µM; 2,400 compounds, 34% hits; AID 504753;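 active = inhibition of at least 50% at 20 µM in any single replicate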
Diaphorase 10uM: counter-screen for P. falciparum G6PD inhibitors: diaphorase inhibitors, oxidizers; shares compounds with PfGluPho inh; diaphorase-coupled resazurin reduction, fluorescence, NADPH 10 uM; inhibition, % at 20 µM; 820 compounds, 39% hits; AID 504862;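 active = average inhibition reaching 50% or more with the compound at 20 µM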;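 also: resorufin red fluorescence formed as diaphorase reduces resazurin using NADPH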
Diaph ctr 30uM: counter-screen for P. falciparum G6PD inhibitors: diaphorase inhibitors, oxidizers. inhibition, % at 20 µM. Diaphorase/resazurin coupled assay, resorufin fluorescence, 30 uM NADPH. shares compounds with PfGluPho inh. 820 compounds, 29% hits;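 active = inhibition averaging 50% or more, tested at 20 µM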
Of the large screens only hits and unclear results are named; the others gave an inactive call (follow-up assays come after a bar, where shown). Shown are actives, neighbours in structure and some others; about 3.3% of the full set was active somewhere.

CCOc1ccc(S(=O)(=O)N(C)CC(=O)N2CCCC2)cc1	none
CCCCCC[C@@H](CCCc1ccccc1OC)CN(CCCC)S(C)(=O)=O	none (no result: PfGluPho inh, M18AAP inhibitor)
CCOc1cc2c(cc1O)CCC1C2CCC2(C)C(O)CCC12 (stereo not drawn)	none (no result: M18AAP inhibitor)
COc1ccc(C2Nc3cccc4cccc(c34)N2)cc1	PfGluPho inh 69 | PfG6PD confirm inactive
N#Cc1ccc(Cn2ccc3ccc(-c4ccc5ccn(Cc6ccc(C#N)cc6)c5c4)cc32)cc1	none (no result: PfGluPho inh, M18AAP inhibitor)
O=[N+]([O-])c1ccccc1N/N=C\c1ccccc1Cl	none
CCc1ccc(S(=O)(=O)/N=C2\C=C(Nc3cccc(C(=O)O)c3)C(=O)c3ccccc32)cc1	PfGluPho inh 61 | PfG6PD confirm inactive
CCN(CC)CCn1c(O)c(N=O)c2ccccc21	none
CCC(C)c1ccc(NC(=O)CSc2nnc(-c3cccc(C)c3)n2C)cc1 (stereo not drawn)	none (no result: PfGluPho inh, M18AAP inhibitor)
NC1=C(Br)C(=O)c2ncccc2C1=O	PfGluPho inh 108 (no result: M18AAP inhibitor) | PfG6PD confirm 86 | Diaphorase 10uM 78 | Diaph ctr 30uM 74
C=CCCC1CN(Cc2ccc(OC)cc2)S(=O)(=O)c2c(F)cccc2O1 (stereo not drawn)	none (no result: PfGluPho inh, M18AAP inhibitor)
Cc1nc2ccc(Cl)cc2nc(C)/c1=N\O	PfGluPho inh 60 | PfG6PD confirm inactive
Cc1cc(C)c(SSc2nnnn2-c2ccccc2)c(C)c1	PfGluPho inh 113 (no result: M18AAP inhibitor) | PfG6PD confirm inactive
Cc1cc(C)c(OCCCNC2CCCC2)c(Br)c1	none
O=[N+]([O-])c1cccc(NC(=S)NCc2ccncc2)c1	PfGluPho inh 79 | PfG6PD confirm inactive
CC(Cl)C(=O)NNc1cccc(Cl)n1 (stereo not drawn)	none
Cc1ccc2[nH]c(O)c(N=NC(=O)C(C)n3cnc4ccccc4c3=O)c2c1 (stereo not drawn)	PfGluPho inh 68 | PfG6PD confirm 50 | Diaphorase 10uM 68 | Diaph ctr 30uM 55
Cc1cc2c(s1)c1cnn(Cc3cc(F)c(F)cc3F)c(=O)c1n2C	none (no result: PfGluPho inh, M18AAP inhibitor)
O=c1c(Br)ccc(Br)cc1Br	PRMT1 FP inh 62, PfGluPho inh 66 (no result: M18AAP inhibitor) | PfG6PD confirm inactive
C=CCN(Cc1ccc(OC)cc1OC)C(C#CCCCC)c1ccccc1 (stereo not drawn)	none (no result: PfGluPho inh, M18AAP inhibitor)
O=C(CNc1cccc2ccccc12)N/N=C/c1ccccn1	PfGluPho inh 60 | PfG6PD confirm inactive
CC1=C(C(N)=O)C(c2ccccc2[N+](=O)[O-])n2ncnc2N1 (stereo not drawn)	PfGluPho inh 65 | PfG6PD confirm inactive
CC(C)c1ccc(NC(=O)c2ccc(Br)o2)cc1	PfGluPho inh 81 | PfG6PD confirm inactive
Cc1ccnc2nc(C(=O)OCC(=O)c3ccc(NC(=O)CC(C)C)cc3)nn12	none (no result: M18AAP inhibitor)
O=C(OC1CCCCC1)c1ccc2c(c1)C1C=CCC1C(C(=O)O)N2 (stereo not drawn)	none (no result: PRMT1 FP inh, PfGluPho inh, MBD2 DNA inh, UHRF1 MBD2 ctr)
C=CCc1cccc(/C=N/NC(=O)c2ccccc2OC)c1O	PfGluPho inh 79, M18AAP inhibitor 30 | PfG6PD confirm inactive
COc1cccc(C(=O)Nc2nnc(Cc3ccc(OC)c(OC)c3)s2)c1	none
CN(C)c1cccc2c1c(NC(=O)c1ccc(F)cc1)nn2C	PfGluPho inh 74 | PfG6PD confirm 57 | Diaphorase 10uM inactive | Diaph ctr 30uM inactive
O=C(OC12CCCN(C1)/C(=C/c1ccccc1)C2)c1cccc(F)c1 (stereo not drawn)	none (no result: PfGluPho inh, M18AAP inhibitor)
Cc1cc(NC(=O)c2oc3ccccc3c2C)ccc1-n1cnnn1	PfGluPho inh 111 | PfG6PD confirm 73 | Diaphorase 10uM 72 | Diaph ctr 30uM inactive
Clc1ccc(CSc2ncn[nH]2)cc1	none
O=C(COc1ccc(Cl)cc1)OCC(=O)N1CCCC1	none
CC1CCN(C(=O)Cn2ncc3c([nH]c4ccccc43)c2=O)CC1	none
Cc1cc(O)c(C(C)C)cc1N=Cc1cc([N+](=O)[O-])ccc1O	PfGluPho inh 82 | PfG6PD confirm inactive
COC(=O)c1cnn(-c2ccc(F)cc2F)c1/C=N/NC(=S)NC(C)(C)C	none
CC1CCN(S(=O)(=O)c2ccc3c(c2)N(CC(=O)NCCCOC(C)C)C(=O)CO3)CC1	none
CC1(OC(=O)C2CCCC2)C(=O)C=C2C=C(c3ccsc3)N(C3CCCC3)C=C2C1=O (stereo not drawn)	PfGluPho inh 63 (no result: M18AAP inhibitor) | PfG6PD confirm inactive
Cc1ccc(S(=O)(=O)N(C)C)cc1NC(=O)CSc1nc2ncc(Cl)cc2[nH]1	PfGluPho inh 66 (no result: M18AAP inhibitor) | PfG6PD confirm 52 | Diaphorase 10uM inactive | Diaph ctr 30uM inactive
C=CCOC(=O)C(CO)NC(=O)CCCC(=O)O (stereo not drawn)	none (no result: PfGluPho inh, M18AAP inhibitor)
CCN(C(=O)CSc1nnc(C2CC2)n1-c1ccccc1)C1CCS(=O)(=O)C1 (stereo not drawn)	none (no result: M18AAP inhibitor)
COc1cc(C)nc(NS(=O)(=O)c2ccccc2)n1	none
COc1ccc(Sc2cccc3c2S(=O)(=O)N([C@H](C)c2ccccc2)C[C@@H](COCc2ccccc2)O3)cc1OC	none (no result: PfGluPho inh, M18AAP inhibitor)
O=C(Nc1ccc2nc(-c3ccco3)c(-c3ccco3)nc2c1)NC1CC1	PfGluPho inh 82, M18AAP inhibitor 29 (no result: PRMT1 FP inh, MBD2 DNA inh, UHRF1 MBD2 ctr) | PfG6PD confirm inactive
COc1cccc2c1C(=N)c1c(O)c3c(c(O)c1C2=O)CC(O)(C(C)=O)CC3OC1CC(N)C(O)C(C)O1 (stereo not drawn)	PfGluPho inh 60 (no result: PRMT1 FP inh, MBD2 DNA inh, UHRF1 MBD2 ctr, M18AAP inhibitor) | PfG6PD confirm inactive
Cc1c(/C=N/O)c2ccccn2c1C(=O)c1ccc(F)cc1	PfGluPho inh 76 | PfG6PD confirm inactive
O=C(Nc1nnc(S(=O)(=O)N2CCCCCC2)s1)c1ccc(Br)cc1	PfGluPho inh 72 | PfG6PD confirm inactive
Cc1[nH]c2ccccc2c1CC(=O)Nc1ccc(N(C)c2cccnc2)c(-c2cccc(Cl)c2)c1	none (no result: PfGluPho inh, M18AAP inhibitor)
COc1ccc(C(=O)Nc2cc(Cl)ccc2C(=O)O)cc1	PfGluPho inh 105 | PfG6PD confirm 51 | Diaphorase 10uM inactive | Diaph ctr 30uM inactive
Cc1nc2c(=O)[nH]c3ccccc3c2o1	none
C[C@@H]1COc2cccc(NCCO)c2S(=O)(=O)N1	none (no result: PfGluPho inh, M18AAP inhibitor)
C=CCc1cccc(/C=N/NC(=O)c2ccccc2Br)c1O	PfGluPho inh 75 | PfG6PD confirm inactive
COC(=O)C1CN(C(=O)OC(C)(C)C)C2=C1C(=O)CC(C)(C(=O)OC(C)(C)C)C2 (stereo not drawn)	none (no result: PfGluPho inh, M18AAP inhibitor)
O=C(Nc1ccc(N2CCOCC2)c(S(=O)(=O)Nc2ccc(Cl)cc2)c1)c1ccc(=O)[nH]n1	none (no result: M18AAP inhibitor)
Cc1nc(NC(=O)c2ccc(Cl)cc2)sc1Cc1ccc2c(c1)OCO2	PfGluPho inh 60 | PfG6PD confirm inactive
Cc1ccn2c(Cc3ccccc3)c(-c3ccc(F)cc3)nc2c1	PfGluPho inh 77, UHRF1 MBD2 ctr 21 (no result: M18AAP inhibitor) | PfG6PD confirm inactive
Cc1cc(Nc2ccc(Cl)cc2)nc(N)n1	PfGluPho inh 63 | PfG6PD confirm inactive
CCc1cc(-c2n[nH]c(C)c2-c2nc(C)cs2)c(O)cc1OC	PfGluPho inh 69 | PfG6PD confirm inactive
CCCN1CCN(CCCNC(=S)Nc2ccc3nc(N4CCN(CC)CC4)cc(C)c3c2)CC1	none
Cc1cc(O)c(C(C)C)cc1N=Cc1ccccc1O	PfGluPho inh 103 | PfG6PD confirm inactive

From PubChem BioAssay
